Source: PubChem BioAssay AID624354 (Sanford-Burnham Center for Chemical Genomics, 2012)
The campaign covered roughly 360,000 compounds. About 3,800 (1.1%) were called active.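 How the source made its calls: active means compounds causing at least 50% loss of cell viability in the single-dose screen, relative to plate controls; inactive means the rest.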 Only a selection was taken, and actives are over-represented in it overall.

Experiment: TRAIL-exposed caspase-8 expressing cell killing – NB7+C8 cells, ATPlite luminescence, TRAIL sensitizer project, primary screen (AID 624354)
Settings: at 10 µM, active compounds read high

Structure (SMILES) | inhibition (viability loss, TRAIL sensitization)
CC(=O)[C@@]12O[C@@H]1C[C@H]1[C@@H]3CC[C@H]4C[C@@H](O)CC[C@]4(C)[C@H]3CC[C@@]12C | 0.527% (inactive)
COC(=O)c1ccc(OC(=O)c2cnccn2)cc1 | 6.75% (inactive)
COc1ccc(C(=O)NC(C)c2nccs2)cc1OC1CCN(C(C)C)CC1 (stereo unspecified) | -24.4% (inactive)
COc1ccc(N(C)S(=O)(=O)c2cccc3nsnc23)cc1 | -0.348% (inactive)
Cc1nn(Cc2ccc(C(=O)N3N=C(C(F)F)CC3(O)C(F)F)cc2)c(C)c1[N+](=O)[O-] (stereo unspecified) | 0.592% (inactive)
CC(C)Nc1ccc(-n2nc3ccccc3[n+]2[O-])cc1 | 54.6% (active)
COc1ccc(C2CC(c3ccccc3)=NN2C(=O)CSc2nccc(=O)[nH]2)cc1 (stereo unspecified) | 25.2% (inactive)
Cc1noc(C)c1CSCC(=O)Nc1nc2ccc(Oc3ccccc3)cc2s1 | -12.9% (inactive)
Cn1c(=NC(=O)c2ccco2)sc2cccc(F)c21 | 47.7% (inactive)
CC1(C(=O)O)CCC(C(=O)Nc2ccc(Cl)c(Cl)c2)C1(C)C (stereo unspecified) | -2.64% (inactive)
CC(=O)Nc1ccc(SCC(=O)NC(=O)c2ccc(Cl)cc2)cc1 | -7.06% (inactive)
CC(=O)C[C@H](O)CC(=O)[C@@H]1OC(=O)[C@@H](C)C/C=C\Cc2ccccc21 | -3.79% (inactive)
CC1(C(=O)NS(=O)(=O)Cc2cccc(Cl)c2)CCN1C(=O)Cc1ccc(Cl)cc1Cl (stereo unspecified) | -0.832% (inactive)
Cc1ccnc(N2C(=O)c3ccc([N+](=O)[O-])cc3C2=O)c1 | -23.1% (inactive)
CS(=O)(=O)c1ccc(C(=O)NNC(=O)c2cccs2)cc1 | -3.16% (inactive)
COc1ccc(/C=C/c2noc(-c3ccccc3OC(C)=O)n2)cc1 | 12.1% (inactive)
CC(C)CCN1CCN(Cc2cn[nH]c2C2CCCCC2)CC1CCO (stereo unspecified) | 5.07% (inactive)
COc1cccc(-n2c(=O)c3c(C)c(C(=O)N(C)C)sc3n(CC(=O)NCCc3ccc(OC)c(OC)c3)c2=O)c1 | -6.94% (inactive)
CN(C)CCNC(=O)c1ccc(Cl)c2cc3ccccc3nc12 | 56% (active)
CC(=O)N1CCCc2cc(S(=O)(=O)N3CCCC(C(=O)N4CCN(c5cccc(Cl)c5)CC4)C3)ccc21 (stereo unspecified) | 35.8% (inactive)
NC(=O)COc1ccc(NC(=O)c2ccccc2-c2ccccc2)cc1 | -7.08% (inactive)

Structure (SMILES) | inhibition (viability loss, TRAIL sensitization)
CCOC(=O)N1CCN(C(=O)COC(=O)c2cccc(S(C)(=O)=O)c2)CC1 | -12.4% (inactive)
Cc1noc(C)c1NC(=O)N(C)C[C@@H]1Oc2cc(Br)ccc2S(=O)(=O)N([C@@H](C)CO)C[C@H]1C | 8.07% (inactive)
Cc1ccnc(NC(=O)CNC(=O)c2ccccc2)c1 | -13.7% (inactive)
O=C(COc1ccc2c(C(F)(F)F)cc(=O)oc2c1)Nc1ccc2c(c1)OCCO2 | -2.58% (inactive)
O=C(Nc1cccc(C(F)(F)F)c1)c1ccc(N2CCNCC2)c([N+](=O)[O-])c1 | 35.7% (inactive)
CCCCC(O)(CCCC)C(=O)NN(C(=O)CCl)c1ccccc1 | 82.8% (active)
COC(=O)[C@]12CCCCC=C1N(Cc1cccc3ccccc13)C(=O)[C@H](CC(=O)N1CCOCC1)C2 | -17.8% (inactive)
Cc1cccc(NC(=O)c2nc(S(=O)(=O)Cc3ccccc3)ncc2Cl)c1 | 86.5% (active)
O=C(Oc1ccc(-c2nc(-c3ccccn3)no2)cc1)c1ccccc1 | 72% (active)
CCc1nc2ccc(C(=O)N3CCN(c4cccc(Cl)c4)CC3)cc2nc1CC | 1.3% (inactive)
CC1CCCCC1NC(=O)CCS(=O)(=O)c1ccc2c(c1)NC(=O)CO2 (stereo unspecified) | -18.2% (inactive)
COc1ccc(CCNC(=O)c2c(C)nn(-c3ccccc3)c2Cl)cc1 | -4.85% (inactive)
C#Cc1cc(N2CCN(C(=O)c3ccoc3)CC2)n2nc(-c3cccc(Cl)c3)cc2n1 | 91.7% (active)
C/C(=N\OC(=O)c1ccccc1)c1c(C)nc2cc(C)ccn12 | -6.57% (inactive)
COc1cc(C)c(CN2CCN(C(=O)CCC(=O)c3ccc(C)s3)CC2)cc1OC | 16.8% (inactive)
CCOc1cc(N2CCOCC2)c(OCC)cc1NC(=O)COc1cccc2cccnc12 | 53.6% (active)
CCOc1ccc2nc(C(=O)N3CCCC(C)C3)sc2c1 (stereo unspecified) | 31.9% (inactive)
CCOc1ccc(/C=C(/NC(=O)c2ccccc2)C(=O)NCCC(=O)O)cc1 | -4.31% (inactive)
Cc1ccc(C(=O)Nc2ccc(C)c(S(=O)(=O)N(C)C)c2)s1 | 61.7% (active)
Cn1nc(-c2ccccc2)c(CSc2cccc(Cl)c2)c1Cl | 6.33% (inactive)
